Source: PubChem BioAssay AID1159580 (chemical genetic matrix, 2015)
“And” between values parts separate entries of the source, which are not always exact repeats. Equal entries are not always repeated. Screen size: about 5,500 compounds; about 2,000 (36%) were called active. Roughly 18% stayed inconclusive and do not appear here. Cut-off read from the data, not from the text of the source: active = normalized growth mostly below about 0.91 (no sharp cut-off); inconclusive = no clear call, values can overlap the other calls; inactive = mostly above about 0.92. The list shows a part of the results.

Assay: chemical genetic growth profiling, strain panel (AID 1159580);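 note: tested at 20 µM; growth read once vehicle control cultures reached saturation at 30 °C; 1 = growth at the plate median or of vehicle wells; lower values mean less growth of the strain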
Settings: S. cerevisiae deletion strains, growth OD

Measured: normalized growth

CO[C@@H]1[C@@H](O[C@@H]2O[C@H](C)[C@@H](O[C@H]3C[C@@](C)(O)[C@H](O)[C@H](C)O3)[C@H](N(C)C)[C@H]2O)[C@@H](CC=O)C[C@@H](C)[C@@H](O[C@H]2CC[C@H](N(C)C)[C@@H](C)O2)/C=C/C=C/C[C@H](C)OC(=O)C[C@H]1O
inactive: locus YAL021C, strain ccr4, stronger effect = lower value 1.02 | locus YAL026C, strain drs2, stronger effect = lower value 1.01 | locus YAL030W, strain snc1, stronger effect = lower value 0.997 | locus YBL061C, strain skt5, stronger effect = lower value 1.02 | locus YBR009C, strain hhf1, stronger effect = lower value 1.01 | locus YBR021W, strain FUR4, stronger effect = lower value 1.03 | locus YBR023C, strain chs3, stronger effect = lower value 1.01 | locus YBR171W, strain sec66, stronger effect = lower value 1.02 | locus YBR229C, strain ROT2, stronger effect = lower value 1.02 | locus YBR231C, strain swc5, stronger effect = lower value 1.02 | locus YBR279W, strain paf1, stronger effect = lower value 1.03 | locus YCL011C, strain gbp2, stronger effect = lower value 1.01 | locus YCL016C, strain dcc1, stronger effect = lower value 1.01 | locus YCL029C, strain bik1, stronger effect = lower value 1 | locus YCL061C, strain MRC1, stronger effect = lower value 1.01 | locus YCL069W, strain vba3, stronger effect = lower value 1.01 | locus YCR088W, strain abp1, stronger effect = lower value 1.02 | locus YDL005C, strain med2, stronger effect = lower value 1.01 | locus YDL035C, strain GPR1, stronger effect = lower value 1 | locus YDL040C, strain nat1, stronger effect = lower value 1.02 | locus YDL074C, strain BRE1, stronger effect = lower value 1.04 | locus YDL101C, strain DUN1, stronger effect = lower value 1.01 | locus YDL185W, strain tfp1, stronger effect = lower value 0.976 | locus YDL192W, strain arf1, stronger effect = lower value 0.998 | locus YDR001C, strain nth1, stronger effect = lower value 1.01 | locus YDR069C, strain doa4, stronger effect = lower value 1 | locus YDR101C, strain arx1, stronger effect = lower value 1.02 | locus YDR137W, strain rgp1, stronger effect = lower value 1.02 | locus YDR150W, strain NUM1, stronger effect = lower value 1.02 | locus YDR159W, strain sac3, stronger effect = lower value 1.01 | locus YDR162C, strain NBP2, stronger effect = lower value 1.01 | locus YDR195W, strain ref2 1 | locus YDR297W, strain sur2, stronger effect = lower value 1.01 | locus YDR318W, strain mcm21, stronger effect = lower value 0.996 | locus YDR334W, strain swr1, stronger effect = lower value 1.03 | locus YDR335W, strain msn5, stronger effect = lower value 1.01 | locus YDR388W, stronger effect = lower value 1 | locus YDR392W, strain spt3, stronger effect = lower value 1.02 | locus YDR502C, strain sam2, stronger effect = lower value 0.989 | locus YEL003W, strain gim4, stronger effect = lower value 1.01 | locus YEL037C, strain rad23, stronger effect = lower value 1.01 | locus YEL061C, strain CIN8 (second series), stronger effect = lower value 1.01 | locus YEL061C, strain CIN8, stronger effect = lower value 1.01 | locus YER015W, strain faa2, stronger effect = lower value 1 | locus YER016W, strain bim1, stronger effect = lower value 1.01 | locus YER110C, stronger effect = lower value 0.967 | locus YER111C, strain swi4, stronger effect = lower value 1.01 | locus YER155C, strain BEM2 (second series), stronger effect = lower value 1.02 | locus YER155C, strain BEM2, stronger effect = lower value 1.01 | locus YER167W, strain BCK2, stronger effect = lower value 1.02 | locus YFR010W, strain ubp6, stronger effect = lower value 1.02 | locus YGL078C, strain dbp3, stronger effect = lower value 0.982 | locus YGL086W, strain mad1, stronger effect = lower value 0.994 | locus YGL167C, strain pmr1, stronger effect = lower value 1.01 | locus YGL173C, strain kem1, stronger effect = lower value 1.01 | locus YGL227W, strain vid30, stronger effect = lower value 1.02 | locus YGL240W, strain doc1, stronger effect = lower value 0.999 | locus YGL248W, strain PDE1, stronger effect = lower value 1.02 | locus YGL253W, strain hxk2, stronger effect = lower value 1.01 | locus YGR078C, strain PAC10, stronger effect = lower value 1.01 | locus YGR135W, strain pre9, stronger effect = lower value 0.955 | locus YGR229C, strain SMI1, stronger effect = lower value 1.03 | locus YGR252W, strain gcn5, stronger effect = lower value 0.95 | locus YHR013C, strain ard1, stronger effect = lower value 1.03 | locus YHR027C, strain rpn1, stronger effect = lower value 1.01 | locus YHR030C, strain SLT2, stronger effect = lower value 1.02 and 0.972 | locus YHR079C, strain IRE1 (second series), stronger effect = lower value 1 | locus YHR079C, strain IRE1, stronger effect = lower value 0.961 | locus YHR094C, strain hxt1, stronger effect = lower value 1 | locus YHR129C, strain ARP1, stronger effect = lower value 1.02 | locus YHR142W, strain chs7, stronger effect = lower value 1 | locus YHR200W, strain rpn10, stronger effect = lower value 0.984 | locus YIL066C, strain RNR3, stronger effect = lower value 1.03 | locus YIL073C, strain SPO22, stronger effect = lower value 0.928 | locus YIL125W, strain kgd1, stronger effect = lower value 0.997 | locus YIR030C, strain dcg1, stronger effect = lower value 1 | locus YJL092W, strain hpr5, stronger effect = lower value 1.01 | locus YJL095W, strain BCK1 (second series), stronger effect = lower value 1.01 | locus YJL095W, strain BCK1, stronger effect = lower value 1.01 and 0.969 | locus YJL115W, strain asf1, stronger effect = lower value 1.02 | locus YJL129C, strain trk1, stronger effect = lower value 1 | locus YJL134W, strain LCB3, stronger effect = lower value 1.01 | locus YJL154C, strain vps35, stronger effect = lower value 1.02 | locus YJL164C, strain tpk1, stronger effect = lower value 1 | locus YJL166W, strain qcr8, stronger effect = lower value 1.02 | locus YJL168C, strain set2, stronger effect = lower value 0.979 | locus YJL187C, strain SWE1 (second series), stronger effect = lower value 1.02 | locus YJL187C, strain SWE1, stronger effect = lower value 1.01 | locus YJR043C, strain POL32, stronger effect = lower value 1 | locus YJR066W, strain TOR1, stronger effect = lower value 0.922 | locus YJR075W, strain HOC1, stronger effect = lower value 0.991 | locus YKL009W, strain mrt4, stronger effect = lower value 0.969 | locus YKL068W, stronger effect = lower value 1.02 | locus YKL085W, strain MDH1 (second series), stronger effect = lower value 1.01 | locus YKL085W, strain MDH1, stronger effect = lower value 1.01 | locus YKL160W, strain elf1, stronger effect = lower value 1.02 | locus YKR001C, strain vps1, stronger effect = lower value 0.982 | locus YKR026C, strain gcn3, stronger effect = lower value 1.02 | locus YKR091W, strain srl3, stronger effect = lower value 1.01 | locus YLL001W, strain dnm1, stronger effect = lower value 1.01 | locus YLL026W, stronger effect = lower value 1.01 | locus YLL041C, strain sdh2, stronger effect = lower value 1.01 | locus YLR027C, strain aat2, stronger effect = lower value 1.01 | locus YLR039C, strain RIC1, stronger effect = lower value 0.943 | locus YLR058C, strain SHM2, stronger effect = lower value 1.02 | locus YLR102C, strain apc9, stronger effect = lower value 0.997 | locus YLR113W, strain HOG1, stronger effect = lower value 0.965 | locus YLR221C, strain rsa3, stronger effect = lower value 1 | locus YLR258W, strain gsy2, stronger effect = lower value 1.01 | locus YLR262C, strain YPT6 (second series), stronger effect = lower value 1.02 | locus YLR262C, strain YPT6, stronger effect = lower value 0.989 | locus YLR268W, strain sec22, stronger effect = lower value 0.996 | locus YLR320W, strain mms22, stronger effect = lower value 1.02 | locus YLR330W, strain CHS5, stronger effect = lower value 1.01 | locus YLR342W, strain FKS1 (second series), stronger effect = lower value 0.999 | locus YLR342W, strain FKS1, stronger effect = lower value 1.02 | locus YLR357W, strain rsc2, stronger effect = lower value 1.02 | locus YLR370C, strain arc18, stronger effect = lower value 1.01 | locus YLR371W, strain rom2, stronger effect = lower value 1 | locus YLR384C, strain iki3, stronger effect = lower value 1.03 | locus YLR418C, strain cdc73, stronger effect = lower value 0.967 | locus YML016C, strain PPZ1, stronger effect = lower value 1.01 | locus YML032C, strain rad52, stronger effect = lower value 0.955 | locus YML120C, strain ndi1, stronger effect = lower value 1.01 | locus YML124C, strain tub3, stronger effect = lower value 1 | locus YMR058W, strain fet3, stronger effect = lower value 1.02 | locus YMR078C, strain ctf18, stronger effect = lower value 0.993 | locus YMR125W, strain sto1, stronger effect = lower value 1.01 | locus YMR129W, stronger effect = lower value 1.02 | locus YMR205C, strain PFK2, stronger effect = lower value 1.03 | locus YMR223W, strain ubp8, stronger effect = lower value 0.975 | locus YMR231W, strain pep5, stronger effect = lower value 1 | locus YMR263W, strain SAP30, stronger effect = lower value 1.01 | locus YMR307W, strain GAS1, stronger effect = lower value 0.959 | locus YNL067W, strain RPL9B, stronger effect = lower value 1.01 | locus YNL071W, strain lat1, stronger effect = lower value 1 | locus YNL153C, strain GIM3, stronger effect = lower value 1.01 | locus YNL183C, strain NPR1, stronger effect = lower value 0.921 | locus YNL209W, strain ssb2, stronger effect = lower value 1.02 | locus YNL233W, strain BNI4, stronger effect = lower value 1 | locus YNL248C, strain rpa49, stronger effect = lower value 1.01 | locus YNL250W, strain rad50, stronger effect = lower value 0.989 | locus YNL271C, strain bni1, stronger effect = lower value 1 | locus YNL298W, strain CLA4, stronger effect = lower value 0.997 | locus YNL307C, strain MCK1, stronger effect = lower value 0.993 | locus YNL322C, strain KRE1 (second series), stronger effect = lower value 1.01 | locus YNL322C, strain KRE1, stronger effect = lower value 1.02 | locus YNR049C, strain mso1, stronger effect = lower value 1.02 | locus YNR052C, strain pop2, stronger effect = lower value 0.996 | locus YOL012C, strain htz1 0.441 | locus YOL147C, strain pex11, stronger effect = lower value 0.991 | locus YOR001W, strain rrp6, stronger effect = lower value 0.998 | locus YOR061W, strain CKA2, stronger effect = lower value 1.01 | locus YOR069W, strain VPS5, stronger effect = lower value 1.01 | locus YOR070C, strain gyp1, stronger effect = lower value 1.01 | locus YOR080W, strain dia2, stronger effect = lower value 1.01 | locus YOR083W, strain WHI5, stronger effect = lower value 1.02 | locus YOR106W, strain vam3, stronger effect = lower value 1.03 | locus YOR136W, strain idh2, stronger effect = lower value 1 | locus YOR144C, strain elg1, stronger effect = lower value 0.992 | locus YOR184W, strain ser1, stronger effect = lower value 0.967 | locus YOR231W, strain MKK1, stronger effect = lower value 0.973 | locus YOR265W, strain rbl2, stronger effect = lower value 1.01 | locus YOR270C, strain vph1, stronger effect = lower value 0.997 | locus YOR290C, strain snf2, stronger effect = lower value 1 | locus YOR316C, strain cot1, stronger effect = lower value 1.01 | locus YPL051W, strain arl3, stronger effect = lower value 1.01 | locus YPL055C, strain LGE1, stronger effect = lower value 1.03 | locus YPL078C, strain atp4, stronger effect = lower value 1.01 | locus YPL106C, strain sse1, stronger effect = lower value 1.04 | locus YPL240C, strain hsp82, stronger effect = lower value 1.01 | locus YPL256C, strain CLN2, stronger effect = lower value 1 | locus YPR119W, strain clb2, stronger effect = lower value 0.994 | locus YPR141C, strain kar3, stronger effect = lower value 1.02 | locus YPR163C, strain tif3, stronger effect = lower value 1.01 | locus YPR167C, strain met16, stronger effect = lower value 1 | strain wtn01, stronger effect = lower value 0.989
